# Data taken from PubChem BioAssay (NCATS).
# Several values for one entry are separate records, joined by “and”; a condition that tells them apart may be missing. Equal values may be shown once. Inconclusive results are not listed. Entries that show only a call come without a potency. Where a structure was tested more than once in an assay, its records may differ in their call. Activity calls are given as the source filed them. Unless noted, calls come from the whole dose curve; as a rule, active = well fitted curve in the direction sought with a large enough effect; inconclusive = small, poorly fitted or top-dose-only effect, or another doubt; inactive = no such curve, though single readings can be large; an effect the other way counts as inactive or inconclusive.
# Legend:
# [1] = Primary qHTS for inhibitors of nuclear receptor binding SET domain protein 2 (NSD2) in an RCH-ACV wild type WT cells (2C) (AID 1645877); note: nearly all actives have a fitted effect of over 70% in size; note: potency is the fitted concentration of half-maximal effect
# [2] = target: Glutathione peroxidase 1 (Homo sapiens) (UniProt P07203); assay: Primary qHTS Assay for Inhibitors of Recombinant Selenoprotein Glutathione Peroxidase 1 (GPX1) (AID 1845191); note: nearly all actives have a fitted effect of over 65% in size
# Procedure, shortened: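 Recombinant GPX1 (10 nM final) was preincubated with compound for 30 min at room temperature, then reacted with 1 mM GSH, 0.5 mM CHP, 0.5 mM NADPH and 100 nM glutathione reductase; NADPH fluorescence (340/450 nm) was read at 0 and 15 min.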
# [3] = target: Phospholipid hydroperoxide glutathione peroxidase GPX4 (Homo sapiens) (UniProt P36969); assay: Primary qHTS Assay for Inhibitors of Recombinant Selenoprotein Glutathione Peroxidase 4 (GPX4) (AID 1845192); settings: outcome: dose series up to 50 µM unless noted; note: nearly all actives have a fitted effect of over 65% in size
# Procedure, shortened: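 GR-coupled readout: 100 nM GR, 1 mM GSH, 0.5 mM NADPH; NADPH fluorescence (ex 340/em 450 nm) read at t=0 and after 15 min RT. GPX4 200 nM, preincubated 30 min with compound; substrate 0.5 mM CHP.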
# [4] = qHTS drug screen for cell cycle checkpoint inhibitors in PARPi-resistant BRCA-mutant ovarian cancer cell lines. (AID 1963452; calls by dose curve); settings: PEO1/OlaR viability, CellTiter-Glo luminescence, 96 h, stronger effect = lower value
# Procedure, shortened: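 PEO1, PEO4 and PEO1/OlaR ovarian cancer cells, 600 per well, exposed 96 h at 37C to a dilution series. Viability read by CellTiter-Glo luminescence, normalized to DMSO and empty wells; activity summarized as Z-AUC.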
# [5] = HEK-293 Cancer Cell Toxicity qHTS against the NCATS CANVASS Library (AID 1347355); note: nearly all actives have a fitted effect of over 65% in size; note: potency is the fitted concentration of half-maximal effect
# Procedure, shortened: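 Cells at 1000/well were given compound 4 h after plating in an 11-point series. Viability was read by CellTiter-Glo luminescence after 72 h at 37 degrees C.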
# [6] = test system: NAD(P)H diaphorase (Clostridium kluyveri); assay: Diaphorse counterscreen qHTS: Assay Interference Panel against the NCATS CANVASS Library (AID 1347362)
# Procedure, shortened: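 Clostridium kluyveri diaphorase in PBS with 0.01% Tween-20 was preincubated 15 min at room temperature in the dark with compounds (11-point series). Resorufin fluorescence (ex 525/20, em 598/25) was read 5 min after adding resazurin/NADH.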
# [7] = KB-8-5-11 Cancer Cell Toxicity qHTS against the NCATS CANVASS Library (AID 1347364); note: nearly all actives have a fitted effect of over 75% in size; note: potency is the fitted concentration of half-maximal effect
# Procedure, shortened: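 KB-8-5-11 cells, 500/well in DMEM + 10% FBS, given compounds in an 11-point series. Incubated 72 h at 37 °C. Viability by CellTiter-Glo luminescence. Confirmation also run with 1 uM tariquidar.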
# [8] = SDT Cancer Cell Toxicity qHTS against the NCATS CANVASS Library (AID 1347365); note: nearly all actives have a fitted effect of over 60% in size; note: potency is the fitted concentration of half-maximal effect
# Procedure, shortened: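 SDT dog glioma cells (500/well) exposed to an 11-point compound series for 72 hr at 37C, 5% CO2. Cytotoxicity read as ATP content by CellTiterGlo luminescence; bortezomib titration as control.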
# [9] = target: Nuclear receptor subfamily 1 group I member 3 (Homo sapiens) (UniProt Q14994); assay: qHTS for Constitutive Androstane Receptor (CAR) Antagonist screened against the NCATS CANVASS Library (AID 1347372);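 note: cells stimulated with 50 nM CITCO agonist so inhibition reflects antagonism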
# Procedure, shortened: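 HepG2 cells stably carrying hCAR and a CYP2B6-2.2kb luciferase reporter were exposed to compounds plus 50 nM CITCO for 24hr at 37C. CAR activity was read by ONE-Glo luminescence, with viability measured first by CellTiter-Fluor.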
# [10] = qHTS for Antimalaria activity screened against the NCATS CANVASS Library (AID 1347380); note: nearly all actives have a fitted effect of over 40% in size; note: potency is the fitted concentration of half-maximal effect;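 for activity change, negative = inhibition: Plasmodium falciparum strain Dd2 asexual parasites grown in red blood cells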
# Procedure, shortened: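 Red blood cells infected with P. falciparum Dd2 (2.5% hematocrit final, 0.3% parasitemia) were exposed to compounds in an 11-point qHTS series for 72 hr at 37C under 5% O2 and 5% CO2. Lysis buffer with SYBR Green was then added for 18 hr, and fluorescence was read at 485/535 nm.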
# [11] = qHTS for activators of dead-cell proteases activity screened against the NCATS CANVASS Library (AID 1347392);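 note: luminescence from protease leaking out of membrane-damaged cells cleaving impermeant substrate; rising signal means more cytotoxicity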
# Procedure, shortened: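 HepG2 cells (2000/well) attached 18 h at 37C, then exposed 5 h to compounds (11-point qHTS). Dead-cell protease activity read as luminescence from cell-impermeant AAF-aminoluciferin substrate after 15 min at room temperature.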
# [12] = Panc-1005 Cancer Cell Toxicity qHTS against the NCATS CANVASS Library (AID 1347349); note: nearly all actives have a fitted effect of over 60% in size
# Procedure, shortened: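 Viability read-out: CellTiter-Glo luminescence after 72 h compound exposure at 37 °C/5% CO2. Cells plated at 1000/well, 4 h pre-incubation; 11-point titration. Bortezomib served as control.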
# [13] = Cytotoxicity qHTS for assessment of Hepg2 cells membrane integrity screened against the NCATS CANVASS Library (AID 1347387)
# Procedure, shortened: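 HepG2 cells (2000/well) attached overnight, then exposed 5 hr at 37C to compounds in an 11-point series (0.59 nM - 46 uM final). LDH release from damaged membranes read fluorometrically (CytoTox-ONE; 560/590 nm) after 10 min at room temperature.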
# [14] = Primary qHTS for small molecule stabilizers of the endoplasmic reticulum resident proteome: Secreted ER Calcium Modulated Protein (SERCaMP) assay (AID 1508630)
# Procedure, shortened: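 GLuc-SERCaMP-expressing SH-SY5Y cells, pretreated 16 h with compound, are challenged with thapsigargin to empty ER calcium stores; after 4 h, coelenterazine is added directly to the medium and luminescence is imaged.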
# [15] = target: Glucocorticoid receptor (Homo sapiens) (UniProt P04150); assay: GR-GFP Redistribution (AID 450;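 active = compounds whose dose series gives a full or clear partial fitted curve of increased nuclear translocation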; note: potency is the fitted concentration of half-maximal effect); settings: U2OS GR-GFP nuclear translocation, laser cytometry, 2 h
# [16] = Primary qHTS for inhibitors of nuclear receptor binding SET domain protein 2 (NSD2) in an isogenic RCH-ACV NSD2 p.E1099K mutant (9B) (AID 1645876); note: nearly all actives have a fitted effect of over 70% in size; note: potency is the fitted concentration of half-maximal effect
# [17] = target: Glucocorticoid receptor (Homo sapiens) (UniProt P04150); assay: GR-EFC Redistribution (AID 451; calls by dose curve; note: potency is the fitted concentration of half-maximal effect); settings: CHO-K1 GR-EFC translocation, beta-gal luminescence, 2 h
# Procedure, shortened: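 CHO-K1 cells stably expressing nuclear-localized β-gal enzyme acceptor and GR fused C-terminally to the enzyme donor fragment; ligand-driven nuclear translocation restores β-gal by complementation. Compounds titrated up to 46 uM final, 2 h at 37 °C; luminescence read.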
# [18] = qHTS Assay for Lipid Storage Modulators (AID 1519; calls by dose curve); settings: Drosophila S3 cells, BODIPY lipid droplet/cell ratio, laser cytometry, cells loaded with oleic acid; for activity change, negative = inhibition: at 57.5 µM (top of the series)
# Procedure, shortened: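 Cells seeded at 5,000 per well were treated with compounds over a concentration series and loaded with oleic acid (400 uM, as added). Lipid droplet fluorescence (488 nm excitation, 500-530 nm channel) was read by laser-scanning cytometry and normalized to 20 uM Triacsin C.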
# [19] = target: Ubiquitin carboxyl-terminal hydrolase 1 (Homo sapiens) (UniProt O94782); assay: Inhibitors of USP1/UAF1: Pilot qHTS (AID 504865);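 note: rhodamine fluorescence freed from ubiquitin-rhodamine substrate followed over time; top concentration of the series differs between compounds; nearly all actives have a fitted effect of over 35% in size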
# Procedure, shortened: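 USP1/UAF1 complex at 1 nM preincubated 15 min at room temperature with compound, then Ub-Rho substrate added at 150 nM final. Fluorescence (480/540 nm) read kinetically in 50 mM HEPES pH 7.8, 0.5 mM EDTA, 1 mM TCEP, 0.1 mg/ml BSA, 0.01% Tween-20.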
# [20] = target: DNA dC->dU-editing enzyme APOBEC-3G (Homo sapiens) (UniProt Q9HC16); assay: qHTS for inhibitors of Vif-A3G interactions: Validation (AID 588379)
# Procedure, shortened: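 HeLa cells stably expressing Vif and A3G-eYFP, 700 cells/well, incubated overnight at 37 deg C, then exposed to compound overnight at 37 deg C. Inhibition of Vif-mediated degradation read as increased yellow fluorescence (Ex 488/Em 500-530) by laser-scanning cytometry.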
# [21] = measured here: PEO1 parental Z-AUC
# [22] = measured here: cell count channel max response
# [23] = measured here: lipid channel max response
# Sequence of Nuclear receptor subfamily 1 group I member 3 (Homo sapiens) (Q14994 whole entry, looked up): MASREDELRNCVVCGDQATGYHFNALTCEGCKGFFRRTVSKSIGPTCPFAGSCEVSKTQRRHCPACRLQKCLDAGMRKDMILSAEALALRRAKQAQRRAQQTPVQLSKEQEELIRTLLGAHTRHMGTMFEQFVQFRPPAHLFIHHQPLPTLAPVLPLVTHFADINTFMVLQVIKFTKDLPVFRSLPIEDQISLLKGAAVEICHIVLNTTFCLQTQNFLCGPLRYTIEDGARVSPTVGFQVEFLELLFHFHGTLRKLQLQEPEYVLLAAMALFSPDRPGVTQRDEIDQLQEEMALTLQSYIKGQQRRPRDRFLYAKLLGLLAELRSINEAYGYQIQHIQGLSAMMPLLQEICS
# Sequence of Ubiquitin carboxyl-terminal hydrolase 1 (Homo sapiens) (O94782 whole entry, looked up): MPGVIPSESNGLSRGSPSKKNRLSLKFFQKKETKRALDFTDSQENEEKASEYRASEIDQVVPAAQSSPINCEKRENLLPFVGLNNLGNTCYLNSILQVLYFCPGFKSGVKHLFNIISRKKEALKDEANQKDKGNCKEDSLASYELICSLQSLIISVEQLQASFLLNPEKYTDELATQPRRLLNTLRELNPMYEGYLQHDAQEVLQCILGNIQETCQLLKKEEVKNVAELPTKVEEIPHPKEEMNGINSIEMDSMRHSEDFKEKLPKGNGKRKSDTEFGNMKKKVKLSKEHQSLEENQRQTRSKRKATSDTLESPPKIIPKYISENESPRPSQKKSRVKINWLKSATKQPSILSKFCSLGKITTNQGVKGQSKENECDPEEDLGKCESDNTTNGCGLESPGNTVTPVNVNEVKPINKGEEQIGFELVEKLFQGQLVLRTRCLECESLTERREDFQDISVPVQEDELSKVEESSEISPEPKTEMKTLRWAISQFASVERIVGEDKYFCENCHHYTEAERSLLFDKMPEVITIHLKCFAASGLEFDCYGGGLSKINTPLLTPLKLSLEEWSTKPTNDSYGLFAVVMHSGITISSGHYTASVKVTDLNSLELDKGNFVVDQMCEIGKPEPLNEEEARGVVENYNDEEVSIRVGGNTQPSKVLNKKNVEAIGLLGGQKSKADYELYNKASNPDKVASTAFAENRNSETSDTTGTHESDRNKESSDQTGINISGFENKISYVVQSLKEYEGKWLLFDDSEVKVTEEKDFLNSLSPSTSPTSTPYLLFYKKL
# Sequence of DNA dC->dU-editing enzyme APOBEC-3G (Homo sapiens) (Q9HC16 whole entry, looked up): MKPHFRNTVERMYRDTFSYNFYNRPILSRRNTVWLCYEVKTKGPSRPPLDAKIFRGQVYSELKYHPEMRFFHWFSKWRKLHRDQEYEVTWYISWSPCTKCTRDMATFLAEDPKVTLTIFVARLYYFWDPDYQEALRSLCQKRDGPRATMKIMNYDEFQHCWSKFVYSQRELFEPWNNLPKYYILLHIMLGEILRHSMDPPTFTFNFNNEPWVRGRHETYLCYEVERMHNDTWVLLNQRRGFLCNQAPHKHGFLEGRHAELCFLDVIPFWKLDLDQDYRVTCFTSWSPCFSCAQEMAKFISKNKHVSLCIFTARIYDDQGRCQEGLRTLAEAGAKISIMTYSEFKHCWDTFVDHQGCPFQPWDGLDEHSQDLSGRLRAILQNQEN
# Sequence of Glucocorticoid receptor (Homo sapiens) (P04150 whole entry, looked up, the tested form may be a part): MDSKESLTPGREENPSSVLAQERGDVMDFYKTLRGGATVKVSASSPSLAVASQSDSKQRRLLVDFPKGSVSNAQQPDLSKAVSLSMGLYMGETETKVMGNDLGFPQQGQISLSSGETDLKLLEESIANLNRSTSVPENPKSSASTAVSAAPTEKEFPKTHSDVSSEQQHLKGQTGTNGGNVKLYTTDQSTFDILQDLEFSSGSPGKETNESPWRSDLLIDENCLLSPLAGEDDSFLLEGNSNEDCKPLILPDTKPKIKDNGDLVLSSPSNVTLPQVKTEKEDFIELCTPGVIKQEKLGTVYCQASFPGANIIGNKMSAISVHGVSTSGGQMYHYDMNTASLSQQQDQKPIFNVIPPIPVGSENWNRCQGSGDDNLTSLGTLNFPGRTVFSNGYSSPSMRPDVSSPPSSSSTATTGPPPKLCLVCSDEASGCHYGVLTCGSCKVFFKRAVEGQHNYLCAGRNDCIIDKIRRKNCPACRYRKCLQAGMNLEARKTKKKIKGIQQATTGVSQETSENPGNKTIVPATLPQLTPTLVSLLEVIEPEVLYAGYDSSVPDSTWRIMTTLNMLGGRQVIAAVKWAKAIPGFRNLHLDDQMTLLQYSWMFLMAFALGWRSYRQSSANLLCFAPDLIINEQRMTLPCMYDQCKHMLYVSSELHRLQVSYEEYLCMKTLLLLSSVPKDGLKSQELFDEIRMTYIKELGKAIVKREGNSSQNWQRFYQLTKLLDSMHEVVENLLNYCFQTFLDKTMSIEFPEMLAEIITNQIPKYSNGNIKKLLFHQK
# Sequence of Phospholipid hydroperoxide glutathione peroxidase GPX4 (Homo sapiens) (P36969 whole entry, looked up): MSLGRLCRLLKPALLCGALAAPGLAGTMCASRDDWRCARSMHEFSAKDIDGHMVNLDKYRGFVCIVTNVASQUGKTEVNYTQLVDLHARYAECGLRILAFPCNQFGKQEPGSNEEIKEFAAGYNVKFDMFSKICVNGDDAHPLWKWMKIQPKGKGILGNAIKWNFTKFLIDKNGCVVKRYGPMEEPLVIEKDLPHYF
# Sequence of Glutathione peroxidase 1 (Homo sapiens) (P07203 whole entry, looked up): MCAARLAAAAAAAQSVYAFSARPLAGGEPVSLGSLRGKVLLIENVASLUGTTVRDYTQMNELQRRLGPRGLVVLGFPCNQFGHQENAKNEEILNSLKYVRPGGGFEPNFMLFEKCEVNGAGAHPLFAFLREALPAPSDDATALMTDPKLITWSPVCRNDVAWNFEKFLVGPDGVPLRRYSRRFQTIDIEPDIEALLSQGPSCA
structure (smiles),measurement,setting,value
CNC(=O)c1c(C)oc2cc(Oc3ncnc4cc(OC)c(OC)cc34)ccc12,Potency,[1],inactive
same,Potency,[2],inactive
same,Potency,[3],inactive
same,Z-AUC,[4],-0.474 (inactive)
same,Z-AUC,[4]; [21],-0.16
same,Z-AUC,[4]; measured here: PEO4 Z-AUC,-0.205
CC1=CC2=C[C@H](C)C[C@@]23OC(=C(C)C3=O)CC(C)(C)/C=C/C1=O,Potency,[5],0.526 µM (active)
same,Potency,[6],inactive
same,Potency,[7],2.09 µM (active)
same,Potency,[8],0.662 µM (active)
same,Potency,[9],inactive
same,Potency,[10],2.36 µM (active)
C[C@@H]1O[C@@H](Oc2c(-c3ccc(O)cc3)oc3cc(O)cc(O)c3c2=O)[C@H](O)[C@H](O)[C@H]1O,Potency,[5],inactive
same,Potency,[10],inactive
same,Potency,[11],inactive
CN1C(=O)C2C(N=CN2C)N(C)C1=O (configuration not stated),Potency,[12],inactive
same,Potency,[5],inactive
same,Potency,[8],inactive
same,Potency,[9],inactive
same,Potency,[10],inactive
CC12C[C@]3(O)O[C@@H](O1)[C@]1(COC(=O)c4ccccc4)[C@@H]3CC21OC1OC(CO)C(O)C(O)C1O (some centres not stated),Potency,[5],inactive
same,Potency,[6],inactive
same,Potency,[7],inactive
same,Potency,[10],inactive
same,outcome,[13],inactive
O=C1CC(c2cc(O)cc(O)c2)Oc2cc(O)ccc21 (configuration not stated),Potency,[12],inactive
same,Potency,[9],inactive
same,Potency,[10],inactive
same,outcome,[13],inactive
same,Potency,[11],inactive
Cc1cc(O)cc2oc(C[C@H](C)O)cc(=O)c12,Potency,[6],inactive
same,Potency,[7],inactive
same,Potency,[8],1.48 µM (active)
same,Potency,[10],inactive
same,Potency,[11],inactive
C=C1/C=C\C(CCC)=C\c2csc(n2)C(C)NC(=O)C[C@@]2(CC(=O)O)CCC(=C)[C@H](C1)S2 (some centres not stated),Potency,[5],inactive
same,Potency,[6],inactive
same,Potency,[9],inactive
same,outcome,[13],inactive
same,Potency,[11],inactive
C[C@@H]1O[C@@H](O[C@@H]2[C@@H](O)[C@H](O[C@@H]3[C@@H](O)[C@@H](O)C(O[C@H]4[C@H](OC(=O)[C@]56CCC(C)(C)C[C@H]5C5=CCC7[C@@]8(C)C[C@H](O)[C@H](O[C@@H]9C[C@H](CO)[C@@H](O)[C@H](O)[C@H]9O)[C@@](C)(CO)C8[C@H](O)C[C@@]7(C)[C@]5(C)CC6)OC[C@H](O)[C@@H]4O)O[C@H]3C)OC[C@H]2O)[C@H](O)[C@H](O)[C@H]1O (some centres not stated),Potency,[5],inactive
same,Potency,[6],inactive
same,Potency,[8],inactive
same,Potency,[11],inactive
C/C1=C/[C@@H](C)[C@H](O)C/C=C/CC/C=C/C(=O)O[C@@H]1[C@H](C)C(=O)/C=C/CC1CC(=O)NC(=O)C1,Potency,[5],7.43 µM (active)
same,outcome,[13],inactive
same,Potency,[11],inactive
CCCCC(C)(O)C/C=C/[C@H]1[C@H](O)CC(=O)[C@@H]1CCCCCCC(=O)O (some centres not stated),"activity change, negative = inhibition",[14],-15.4% [at 3.88 µM] (inactive)
CCCCC[C@H](O)/C=C/[C@H]1C=CC(=O)[C@@H]1C/C=C\CCCC(=O)O,Potency,[15],> 20.6 µM (inactive)
same,"activity change, negative = inhibition",[14],-13.8% [at 3.88 µM] (inactive)
O=c1sn(-c2cccc3ccccc23)c(=O)n1Cc1ccccc1,Potency,[16],inactive
same,Potency,[1],inactive and 7.42 µM (active)
same,Potency,[3],inactive
same,Z-AUC,[4],0.462 (inactive)
same,Z-AUC,[4]; [21],0.135
same,Z-AUC,[4]; measured here: PEO4 Z-AUC,0.0223
Nc1nc2c(ncn2[C@@H]2O[C@H](COP(=O)(O)OP(=O)(O)O)[C@@H](O)[C@H]2O)c(=O)[nH]1,Potency,[14],inactive
Nc1ncnc2c1ncn2[C@@H]1O[C@H](C(=O)NC2CC2)[C@@H](O)[C@H]1O,Potency,[14],inactive
Nc1ncnc(Nc2ccc(OCc3ccccc3)c(Cl)c2)c1/C=N/OCCN1CCOCC1,Potency,[16],16.6 µM (active)
same,Potency,[1],8.33 µM (active)
same,Potency,[2],inactive
same,Potency,[3],inactive
same,Z-AUC,[4],-0.0964 (inactive)
same,Z-AUC,[4]; [21],0.0883
same,Z-AUC,[4]; measured here: PEO4 Z-AUC,-0.311
CC[C@@](N)(C(=O)O)c1ccc(C(=O)O)cc1,Potency,[15],> 46 µM (inactive)
same,Potency,[17],> 46 µM (inactive)
same,"activity change, negative = inhibition",[18],2.13% (inactive)
same,max response,[18]; [22],-11.5%
same,max response,[18]; [23],-11.5%
same,Potency,[19],inactive
same,Potency,[20],inactive
same,Potency,[14],inactive
CS(=O)(=O)Nc1ccc([N+](=O)[O-])cc1OC1CCCCC1,Potency,[15],> 46 µM (inactive)
same,Potency,[17],> 46 µM (inactive)
same,Potency,[20],inactive
same,Potency,[14],inactive
CCCCCCCCCCCCCCCCCCc1ccc(C(=O)/C=C/C(=O)O)cc1,Potency,[14],inactive
O=C1CCc2c(ccc3ccccc23)O1,Potency,[15],> 46 µM (inactive)
same,Potency,[17],> 46 µM (inactive)
same,Potency,[19],inactive
same,Potency,[20],inactive
same,Potency,[14],inactive
c1ccc(CN2CCC3(CCc4ccccc43)CC2)cc1,Potency,[15],> 46 µM (inactive)
same,Potency,[17],> 46 µM (inactive)
same,Potency,[20],inactive
same,Potency,[14],inactive
CCOC(=O)C(CCc1ccccc1)NC1CCc2ccccc2N(CC(=O)O)C1=O (configuration not stated),"activity change, negative = inhibition",[18],1.93% (inactive)
same,max response,[18]; [22],11.8%
same,max response,[18]; [23],17.9%
same,Potency,[19],inactive
same,Potency,[14],inactive
CC[N+](CC)(CC)CCOc1ccc(/C=C\c2ccccc2)cc1,Potency,[15],> 46 µM (inactive)
same,Potency,[17],> 46 µM (inactive)
same,Potency,[20],inactive
same,Potency,[14],inactive
NCCC[C@@H](N)C(=O)O,Potency,[14],inactive
